Measurements as given in PubChem BioAssay.
Active and inactive are the calls of the source. Unless noted, the rule behind the calls is not given here.

What was measured:
[1] = tested on: Wnt5a (protein binding on small-molecule microarray); test: Wnt5a binders on small-molecule microarray, primary screen, biophysical, 635/667 nm fluorescence (AID 1142); settings: 635 nm fluorescence, higher = more signal;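 note: fluorescence read at 667 nm with signal to noise per printed feature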
[2] = cell viability in Huh7 cells, primary screen, cytotoxicity control for HCV replication inhibitor project, CellTiter-Glo luminescence, basal, 48 h (AID 1143); settings: Huh7 HCV replicon, higher = more signal, called active from +8 up or from −8 down;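 note: Huh7 hepatoma cells carrying a hepatitis C replication reporter with no stimulus; test concentration not given here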
[3] = P. aeruginosa biofilm formation inhibitors, primary screen, PAO1 strain, BacTiter-Glo luminescence, LB-PBS (AID 1144); settings: 12 h, higher = more signal
[4] = CREB reporter modulators without forskolin, primary screen, cell-based, PC12, CRE-LacZ reporter, unstimulated (AID 1145); settings: no forskolin, luminescence, 4.5 h, higher = more signal, called active from +8 up or from −8 down
[5] = CREB reporter modulators under forskolin, primary screen, cell-based, PC12, CRE-LacZ reporter, forskolin-stimulated (AID 1146); settings: luminescence, 4.5 h, higher = more signal, called active from +8 up or from −8 down;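 note: PC12 cells with 6xCRE LacZ reporter stimulated by forskolin 10 µM; beta-galactosidase reporter signal reflecting CREB driven transcription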
[6] = biological target: Streptavidin (Streptomyces avidinii) (UniProt P22629); test: streptavidin binders on small-molecule microarray, primary screen, artefact control for SMM compound annotation, biophysical, 635/667 nm fluorescence (AID 1147); settings: streptavidin binding, higher = more signal;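 note: signal reflects streptavidin binding to arrayed compounds as a control protein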
[7] = small-molecule binders of probe aInhba, primary screen, biochemical, small-molecule microarray, 635/667 nm fluorescence (AID 1148); settings: higher = more signal;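 note: score merges 667nm spot fluorescence with signal-to-noise for antibody binding to printed compounds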
Torsin-1A (Homo sapiens) [8] = biological target: Torsin-1A (Homo sapiens) (UniProt O14656); test: torsin A binders from cell lysate, primary screen, small-molecule microarray, wild-type, 635/667 nm (AID 1149); settings: COS7 hTOR1A-WT lysate, 635 nm fluorescence, higher = more signal
Torsin-1A (Homo sapiens) [9] = biological target: Torsin-1A (Homo sapiens) (UniProt O14656); test: small-molecule binders of mutant TOR1A in lysate, primary screen, cell lysate, small-molecule microarray, COS7 lysate, 635/667 nm fluorescence (AID 1150); settings: COS7 hTOR1A mutant lysate, 635 nm fluorescence, higher = more signal;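 note: score pools 667 nm emission and signal to noise measuring lysate protein binding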
[10] = tested on: Sonic hedgehog protein (Shh); test: small-molecule binders of Shh protein, primary screen, biochemical, small-molecule microarray, 635/667 nm fluorescence (AID 1151); settings: small-molecule microarray binding, 635 nm fluorescence; higher = more signal;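 note: Shh protein binding to compounds spotted on small-molecule microarray slides; score combines spot fluorescence intensity with signal-to-noise across triplicate slides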

Chain of Streptavidin (Streptomyces avidinii) (P22629 whole entry, looked up): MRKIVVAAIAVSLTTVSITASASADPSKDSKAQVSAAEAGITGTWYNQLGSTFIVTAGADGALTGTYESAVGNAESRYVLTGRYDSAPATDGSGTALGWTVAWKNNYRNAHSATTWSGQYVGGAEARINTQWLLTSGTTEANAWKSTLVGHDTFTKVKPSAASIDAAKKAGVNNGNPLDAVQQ
Chain of Torsin-1A (Homo sapiens) (O14656 whole entry, looked up): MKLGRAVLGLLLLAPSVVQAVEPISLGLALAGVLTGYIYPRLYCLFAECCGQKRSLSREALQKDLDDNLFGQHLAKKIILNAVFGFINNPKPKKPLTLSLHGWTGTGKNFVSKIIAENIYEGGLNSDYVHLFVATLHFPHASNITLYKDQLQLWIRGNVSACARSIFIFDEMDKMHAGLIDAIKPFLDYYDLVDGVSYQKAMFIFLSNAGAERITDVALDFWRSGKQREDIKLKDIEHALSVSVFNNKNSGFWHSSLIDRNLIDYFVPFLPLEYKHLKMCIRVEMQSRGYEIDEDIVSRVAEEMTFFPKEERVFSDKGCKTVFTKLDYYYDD

SMILES | composite z-score [1] | z-score [2] | z-score [3] | z-score [4] | z-score [5] | composite z-score [6] | composite z-score [7] | composite z-score (Torsin-1A (Homo sapiens) [8]) | composite z-score (Torsin-1A (Homo sapiens) [9]) | composite z-score [10]
CCCCC=C[C@@H](NC(=O)c1ccco1)c1ccccc1 | 0.143 | -1.08 (inactive) | -0.668 (inactive) | 0.19 (inactive) | -0.0695 (inactive) | 0.889 | 0.194 | 0.129 | 0.225 | 0.0154
CCN(CC)c1ccc(N2CC=CC34O[C@@H]5C=CCCOC(=O)C5[C@H]3C(=O)N(CCCCCO)[C@@H]4C2=O)cc1 (stereo not given in full) | 0.0385 | -0.484 (inactive) | -0.947 (inactive) | 0.593 (inactive) | -0.686 (inactive) | -0.45 | 0.0173 | 0.846 | 0.307 | 0.16
COC(=O)c1ccc(C(O)C2C=CC3C(=O)N(c4ccccc4)C(=O)C3N2Nc2ccc(C#N)cc2)o1 (stereo not given) | 0.304 | 1.07 (inactive) | -1.05 (inactive) | 1.4 (inactive) | -0.22 (inactive) | 0.337 | -0.0901 | 0.928 | 0.0721 | -0.0224
COc1ccc(C(O)C2C=CC3C(=O)N(c4ccccc4)C(=O)C3N2Nc2ccc([N+](=O)[O-])cc2)cc1OCc1ccccc1 (stereo not given) | 1.43 | -0.317 (inactive) | 0.208 (inactive) | -0.387 (inactive) | -0.588 (inactive) | 0.935 | 1.16 | -0.153 | 0.159 | -0.381
C=C(CCCC)C(=O)CC[C@H](OC(=O)c1cccnc1)c1cccc(OCCO)c1 | 0.54 | -0.293 (inactive) | -0.0707 (inactive) | 11 (active) | 0.189 (inactive) | 0.0158 | -0.231 | 0.524 | 0.186 | 1.12
CC(C)(C)OC(=O)CC[C@]1(C(=O)N2CCCCC2)N=C(c2ccc(OCCCO)cc2)O[C@H]1c1ccccc1N=[N+]=[N-] | 0.556 | -2.48 (inactive) | 0.043 (inactive) | 1.43 (inactive) | -1.57 (inactive) | 1.87 | 0.813 | 0.569 | 2.11 | 0.837
